{
  "source": "PubChem BioAssay (NCATS)",
  "note": "“And” between values parts separate entries of the source, which are not always exact repeats. Identical values can stand only once. Inconclusive results are not listed. Where a call stands in place of a potency, no number is given. Where a structure was tested more than once in an assay, its records may differ in their call. The source made the active and inactive calls. Calls come from the whole dose curve; as a rule, active = well fitted cell-killing curve with a large enough effect; inconclusive = small, poorly fitted or top-dose-only effect, or effect the other way; inactive = flat fitted curve, though single readings scatter. Potency is the fitted concentration of half-maximal effect.",
  "data": [
    {"tested_on": "SKOV3", "assay": "Primary qHTS to identify gynecologic anti-cancer compounds using libraries of approved drugs and bioactive compounds (AID 1345084); note: nearly all actives have a fitted effect of over 55% in size", "settings": "Gynecologic cancer cell panel viability, ATPlite luminescence, 48 h; series mostly up to 57.5 µM", "in_short": "(§1)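 In this quantitative HTS, cell killing is estimated from loss of ATP-dependent luciferase light. Cells see five compound concentrations over a 48 h exposure.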", "values": [
      {"smiles": "CCNC(=O)CC1N=C(c2ccc(Cl)cc2)c2cc(OC)ccc2-n2c(C)nnc21", "note": "(configuration not stated)", "Potency": "inactive and 15.8 µM (active)"},
      {"smiles": "Cc1ccccc1-n1c(Cn2cnc3c(N)ncnc32)nc2cccc(C)c2c1=O", "Potency": "inactive"},
      {"smiles": "Cc1ccc(Cl)c(O)c1", "Potency": "inactive"},
      {"smiles": "CCN(CC)C(=O)c1ccc(C2=CC3(CCNCC3)Oc3cccc(O)c32)cc1", "Potency": "inactive"},
      {"smiles": "CS(=O)(=O)c1ccc(C(=O)C2C(=O)CCCC2=O)c([N+](=O)[O-])c1", "Potency": "inactive"},
      {"smiles": "CN[C@@H](C)[C@H](O)c1ccccc1", "Potency": "inactive"},
      {"smiles": "COC(=O)c1cncn1C(C)c1ccccc1", "note": "(configuration not stated)", "Potency": "inactive"},
      {"smiles": "CC1=C(C(=O)O)N2C(=O)[C@@H](N)[C@H]2SC1", "Potency": "inactive"},
      {"smiles": "O=C(Oc1ccc([N+](=O)[O-])cc1)N1CCN(Cc2cccc(Oc3ccccc3)c2)CC1", "Potency": "inactive"},
      {"smiles": "COC1=C[C@@H]2[C@@H]3Cc4ccc(OC)c(O)c4[C@]2(CCN3C)CC1=O", "Potency": "inactive"},
      {"smiles": "O=C(O)CNC(=O)c1c(O)c2ccccc2n(Cc2ccccc2)c1=O", "Potency": "inactive"},
      {"smiles": "CC(O)CN1CCN(CC(=O)[O-])CCN(CC(=O)[O-])CCN(CC(=O)[O-])CC1.[Gd+3]", "note": "(configuration not stated)", "Potency": "inactive"},
      {"smiles": "CN1CCN(c2ccc([N+](=O)[O-])c3no[n+]([O-])c23)CC1", "Potency": "inactive"},
      {"smiles": "O=C(O)COc1ccccc1", "Potency": "inactive"},
      {"smiles": "C1CCC(NC2CCCCC2)CC1", "Potency": "inactive"},
      {"smiles": "O=C(N[C@H]1CN2CCC1CC2)c1ccc(Cl)cc1", "Potency": "inactive"},
      {"smiles": "Cc1c(C(=O)Nc2cccc(C(F)(F)F)c2)cc(-c2ccccc2)n1CCCN1CCOCC1", "Potency": "inactive"},
      {"smiles": "CC(=O)NCCc1c[nH]c2ccccc12", "Potency": "inactive"},
      {"smiles": "O=C(O)COc1nc(Cl)c(Cl)cc1Cl", "Potency": "inactive"},
      {"smiles": "C=CC(=O)NCNC(=O)C=C", "Potency": "inactive"},
      {"smiles": "O=C1C(I)=CC(=C(c2cc(I)c(O)c(I)c2)c2ccccc2C(=O)O)C=C1I", "Potency": "inactive"},
      {"smiles": "CCc1c(C(=O)C(N)=O)c2c(OCC(=O)O)cccc2n1Cc1ccccc1", "Potency": "inactive"},
      {"smiles": "O=C1C=CC[C@@H]2[C@H]3CCCN4CCC[C@@H](CN12)[C@@H]34", "Potency": "inactive"},
      {"smiles": "O=C(Oc1ccc([N+](=O)[O-])cc1)N1CCC(C(O)(c2ccc3c(c2)OCO3)c2ccc3c(c2)OCO3)CC1", "Potency": "inactive"},
      {"smiles": "O=C(NCC1CCOCC1)c1cnc(Nc2ccc(Cl)cc2Cl)nc1C(F)(F)F", "Potency": "inactive"},
      {"smiles": "Cc1ccccc1-n1c(Cn2ncc3c(N)ncnc32)nc2cccc(C)c2c1=O", "Potency": "inactive"},
      {"smiles": "O=C(O)c1cc(Oc2ccc(C(F)(F)F)cc2Cl)ccc1[N+](=O)[O-]", "Potency": "inactive"},
      {"smiles": "Oc1ccc2c3c1O[C@H]1[C@@H](O)C=C[C@H]4[C@@H](C2)NCC[C@@]341", "Potency": "inactive"},
      {"smiles": "CC(C)NCC(O)c1ccc([N+](=O)[O-])cc1", "note": "(configuration not stated)", "Potency": "inactive"},
      {"smiles": "CC[N+]1(CCOC(=O)C(O)(c2ccccc2)c2ccccc2)CCCCC1", "Potency": "inactive"},
      {"smiles": "CCOC(=O)Nc1ccc(NCc2ccc(F)cc2)cc1N", "Potency": "inactive"},
      {"smiles": "CCO/N=C(\\CC)C1=C(O)CC(c2c(C)cc(C)cc2C)CC1=O", "note": "(configuration not stated)", "Potency": "inactive"},
      {"smiles": "S=C(NC1CCCCC1)N1CCC(c2cnc[nH]2)CC1", "Potency": "inactive"},
      {"smiles": "CC(=O)N(C)c1cccc(-c2ccnc3c(C(=O)c4cccs4)cnn23)c1", "Potency": "inactive"},
      {"smiles": "O=S(=O)(O)C(F)(F)C(F)(F)C(F)(F)C(F)(F)C(F)(F)C(F)(F)C(F)(F)C(F)(F)F", "Potency": "inactive"},
      {"smiles": "O=S(=O)(O)C(F)(F)C(F)(F)C(F)(F)C(F)(F)F", "Potency": "inactive"}
    ]},
    {"tested_on": "Tov-21-G", "assay": "Primary qHTS to identify gynecologic anti-cancer compounds using libraries of approved drugs and bioactive compounds (AID 1345084); note: nearly all actives have a fitted effect of over 55% in size", "settings": "Gynecologic cancer cell panel viability, ATPlite luminescence, 48 h; series mostly up to 57.5 µM", "in_short": "as §1", "values": [
      {"smiles": "CCNC(=O)CC1N=C(c2ccc(Cl)cc2)c2cc(OC)ccc2-n2c(C)nnc21", "note": "(configuration not stated)", "Potency": "inactive"},
      {"smiles": "Cc1ccccc1-n1c(Cn2cnc3c(N)ncnc32)nc2cccc(C)c2c1=O", "Potency": "inactive"},
      {"smiles": "Cc1ccc(Cl)c(O)c1", "Potency": "inactive"},
      {"smiles": "CCN(CC)C(=O)c1ccc(C2=CC3(CCNCC3)Oc3cccc(O)c32)cc1", "Potency": "inactive"},
      {"smiles": "CS(=O)(=O)c1ccc(C(=O)C2C(=O)CCCC2=O)c([N+](=O)[O-])c1", "Potency": "inactive"},
      {"smiles": "CN[C@@H](C)[C@H](O)c1ccccc1", "Potency": "inactive"},
      {"smiles": "COC(=O)c1cncn1C(C)c1ccccc1", "note": "(configuration not stated)", "Potency": "inactive"},
      {"smiles": "CC1=C(C(=O)O)N2C(=O)[C@@H](N)[C@H]2SC1", "Potency": "inactive"},
      {"smiles": "O=C(Oc1ccc([N+](=O)[O-])cc1)N1CCN(Cc2cccc(Oc3ccccc3)c2)CC1", "Potency": "inactive"},
      {"smiles": "COC1=C[C@@H]2[C@@H]3Cc4ccc(OC)c(O)c4[C@]2(CCN3C)CC1=O", "Potency": "inactive"},
      {"smiles": "O=C(O)CNC(=O)c1c(O)c2ccccc2n(Cc2ccccc2)c1=O", "Potency": "inactive"},
      {"smiles": "CC(O)CN1CCN(CC(=O)[O-])CCN(CC(=O)[O-])CCN(CC(=O)[O-])CC1.[Gd+3]", "note": "(configuration not stated)", "Potency": "inactive"},
      {"smiles": "CN1CCN(c2ccc([N+](=O)[O-])c3no[n+]([O-])c23)CC1", "Potency": "inactive"},
      {"smiles": "O=C(O)COc1ccccc1", "Potency": "inactive"},
      {"smiles": "C1CCC(NC2CCCCC2)CC1", "Potency": "inactive"},
      {"smiles": "O=C(N[C@H]1CN2CCC1CC2)c1ccc(Cl)cc1", "Potency": "inactive"},
      {"smiles": "Cc1c(C(=O)Nc2cccc(C(F)(F)F)c2)cc(-c2ccccc2)n1CCCN1CCOCC1", "Potency": "inactive"},
      {"smiles": "CC(=O)NCCc1c[nH]c2ccccc12", "Potency": "inactive"},
      {"smiles": "O=C(O)COc1nc(Cl)c(Cl)cc1Cl", "Potency": "inactive"},
      {"smiles": "C=CC(=O)NCNC(=O)C=C", "Potency": "inactive"},
      {"smiles": "O=C1C(I)=CC(=C(c2cc(I)c(O)c(I)c2)c2ccccc2C(=O)O)C=C1I", "Potency": "inactive"},
      {"smiles": "CCc1c(C(=O)C(N)=O)c2c(OCC(=O)O)cccc2n1Cc1ccccc1", "Potency": "inactive"},
      {"smiles": "O=C1C=CC[C@@H]2[C@H]3CCCN4CCC[C@@H](CN12)[C@@H]34", "Potency": "inactive"},
      {"smiles": "O=C(Oc1ccc([N+](=O)[O-])cc1)N1CCC(C(O)(c2ccc3c(c2)OCO3)c2ccc3c(c2)OCO3)CC1", "Potency": "inactive"},
      {"smiles": "O=C(NCC1CCOCC1)c1cnc(Nc2ccc(Cl)cc2Cl)nc1C(F)(F)F", "Potency": "inactive"},
      {"smiles": "Cc1ccccc1-n1c(Cn2ncc3c(N)ncnc32)nc2cccc(C)c2c1=O", "Potency": "inactive"},
      {"smiles": "O=C(O)c1cc(Oc2ccc(C(F)(F)F)cc2Cl)ccc1[N+](=O)[O-]", "Potency": "inactive"},
      {"smiles": "Oc1ccc2c3c1O[C@H]1[C@@H](O)C=C[C@H]4[C@@H](C2)NCC[C@@]341", "Potency": "inactive"},
      {"smiles": "CC(C)NCC(O)c1ccc([N+](=O)[O-])cc1", "note": "(configuration not stated)", "Potency": "inactive"},
      {"smiles": "CC[N+]1(CCOC(=O)C(O)(c2ccccc2)c2ccccc2)CCCCC1", "Potency": "inactive"},
      {"smiles": "CCOC(=O)Nc1ccc(NCc2ccc(F)cc2)cc1N", "Potency": "inactive"},
      {"smiles": "CCO/N=C(\\CC)C1=C(O)CC(c2c(C)cc(C)cc2C)CC1=O", "note": "(configuration not stated)", "Potency": "inactive"},
      {"smiles": "S=C(NC1CCCCC1)N1CCC(c2cnc[nH]2)CC1", "Potency": "inactive"},
      {"smiles": "CC(=O)N(C)c1cccc(-c2ccnc3c(C(=O)c4cccs4)cnn23)c1", "Potency": "inactive"},
      {"smiles": "O=S(=O)(O)C(F)(F)C(F)(F)C(F)(F)C(F)(F)C(F)(F)C(F)(F)C(F)(F)C(F)(F)F", "Potency": "inactive"},
      {"smiles": "O=S(=O)(O)C(F)(F)C(F)(F)C(F)(F)C(F)(F)F", "Potency": "inactive"}
    ]}
  ]
}
